The panel holds about 83,000 compounds, 20% with a hit somewhere; the sample as a whole holds those more often.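 Growth was measured after 48 h exposure to one concentration of compound in 96-well plates. Values under 10 count as active.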 A number with no mark means an inactive call. Active and inactive are the calls of the source.
Experiments:
Assay in all cases: NCI-60 one-dose screen, 48 h (100 = growth as untreated, 0 = no growth, -100 = all killed)
Conditions in all cases: 10 µM unless noted
NCI-H23 lung = tested on: NCI-H23 lung
NCI-H226 lung = tested on: NCI-H226 lung
NCI-H322M lung = tested on: NCI-H322M lung
HOP-62 NSCLC = tested on: HOP-62 NSCLC
NCI-H460 lung = tested on: NCI-H460 lung
HOP-92 NSCLC = tested on: HOP-92 NSCLC
NCI-H522 lung = tested on: NCI-H522 lung
A549/ATCC NSCLC = tested on: A549/ATCC NSCLC
786-0 renal = tested on: 786-0 renal
COLO 205 colon = tested on: COLO 205 colon

Structure (SMILES) | growth (NCI-H23 lung) | growth (NCI-H226 lung) | growth (NCI-H322M lung) | growth (HOP-62 NSCLC) | growth (NCI-H460 lung) | growth (HOP-92 NSCLC) | growth (NCI-H522 lung) | growth (A549/ATCC NSCLC) | growth (786-0 renal) | growth (COLO 205 colon)
CN1CCN(c2ccc3nc(-c4ccc5nc(-c6ccc(OCCC(C)(C)C)cc6)[nH]c5c4)[nH]c3c2)CC1 | -3.61% (active) | 95.3% | 40.7% | 21.5% | -80% (active) | 69.6% | -38% (active) | -45.3% (active) | -60.2% (active) | 5.08% (active)
COc1cc(/C=C2\CN(C(=O)CCN3CCC(=NO)CC3)C/C(=C\c3cc(OC)c(OC)c(OC)c3)C2=O)cc(OC)c1OC | -21.9% (active) | -6.36% (active) | -89.2% (active) | -47.2% (active) | -64% (active) | -49.2% (active) | -74.7% (active) | 2.51% (active) | -38.6% (active) | -85.8% (active)
CCN(CC)Cc1cc(Nc2c3ccc(Cl)cc3nc3c(C)cccc23)ccc1O | -75.5% (active) | -28.1% (active) | -25.6% (active) | -74.6% (active) | -78.1% (active) | -62.7% (active) | -77.2% (active) | -15.5% (active) | -91.6% (active) | -92.4% (active)
CC#CC#Cc1cccc(=O)o1 | 40.4% | 74.4% | 50.3% | 110% | 83.5% | 35.3% | 59.2% | 104% | 83.5% | 46.8%
O=C1NC(=O)C(CC(=O)n2c(-c3ccccc3)nc3ccccc32)C(=O)N1 | 97.4% | 97.7% | 100% | 94.4% | 102% | 97.5% | 93% | 101% | 99.7% | 118%
C=CC[N+]1(CCO)CCN=C1CCCCCCCCCCCCC (stereo not given) | -86.7% (active) | 3.45% (active) | 73.9% | -90.5% (active) | -85.8% (active) | -18.3% (active) | -82.6% (active) | 0.535% (active) | -97.1% (active) | -91.4% (active)
C=C(C[n+]1ccccc1)[C@@H]1CC[C@]2(C(=O)OC)CC[C@]3(C)[C@H](CC[C@@H]4[C@@]5(C)CC[C@H](O)C(C)(C)[C@@H]5CC[C@]43C)[C@@H]12 | 97.4% | 89.5% | 101% | 93.5% | 105% | 82.9% | 78% | 105% | 102% | 102%
COc1cccc(/C=C\C(=O)c2ccccc2)c1 | 86.7% | 76.7% | 85% | 87% | 78% | 87.6% | 81.2% | 92.4% | 74.4% | 90.1%
C=C1CC[C@@H]2[C@](C)(COC(C)=O)[C@H](OC(C)=O)CC[C@@]2(C)[C@@H]1CC(NCc1ccc(F)cc1)C1=CCOC1=O (stereo not given in full) | 57.9% | 40.1% | 72.5% | 78.7% | 55.2% | 18.8% | 20.9% | 57.9% | 86.8% | 42.2%
C=C1C(=O)O[C@H]2[C@H]1CC/C(Cn1cc(Cn3ccc4ccccc43)nn1)=C\CC[C@@]1(C)O[C@@H]21 | 45.6% | 76.8% | 79.7% | 77.5% | 86.5% | -36.3% (active) | -60.6% (active) | 62% | -19.5% (active) | -71.4% (active)
CC1=C(NCCN2CCCC2)C(=O)c2c(OCc3ccc(C(F)(F)F)cc3)cccc2C1=O | 90.2% | 91.3% | 91% | 86.9% | 68.9% | 32.5% | 100% | 85% | 67% | 82.4%
Clc1nc(Cl)c2c3c(sc2n1)CCCC3 | 32.5% | 3.63% (active) | 90.2% | 91.4% | 109% | 103% | 7.65% (active) | 120% | 96.1% | 5.1% (active)
Oc1ccccc1N=Cc1c(O)ccc2ccccc12 | 88.2% | 87.3% | 82.6% | 83.7% | 81.3% | 58.3% | 81% | 95.4% | 86.2% | 108%
NC1=CC(=O)C(=O)c2ccccc21 | 72.7% | 98.1% | 102% | 98.2% | 106% | 106% | 80.6% | 112% | 92.8% | 117%
CC(C)CC(CC1=CCC2CC1C2(C)C)C1=C(O)C(C)(C)C(=O)C(C)(C)C1=O (stereo not given) | 5.33% (active) | 13.7% | 9.97% (active) | -4.19% (active) | 4.62% (active) | -27.4% (active) | 3.54% (active) | 0.788% (active) | 6.76% (active) | -65.7% (active)
CCOC(=O)CC(C)=N | 118% | 106% | 121% | 107% | 109% | 99.4% | 92% | 101% | 103% | 108%
O=C1c2cc3c(cc2-c2c1c1cc(Cl)c(Cl)cc1c(=O)n2C[C@H](O)CO)OCO3 | -55.7% (active) | -62% (active) | -16% (active) | -54.3% (active) | -0.391% (active) | -31.9% (active) | -29% (active) | -47.3% (active) | -44.3% (active) | -39.4% (active)
O=C(O)c1cccnc1Br | 98.1% | 99.8% | 112% | 96.2% | 113% | 115% | 84.8% | 101% | 90.2% | 115%
C=C1CC2(OC1=O)C(=O)N(CCCCCCCN1C(=O)C3(CC(=C)C(=O)O3)c3ccccc31)c1ccccc12 (stereo not given) | 52.6% | 63% | 87% | 117% | 38% | -1.35% (active) | -48.1% (active) | 83.7% | 46.7% | 12.8%
COc1ccc2c(c1)C(=O)/C(=C/c1cccc(OCC(=O)Nc3nc4c(s3)CCCC4)c1)O2 | -48.9% (active) | 101% | 82.5% | 99.3% | 71.3% | -74.8% (active) | -50.3% (active) | 54.6% | 63.3% | -3.43% (active)
Cc1cc(-c2nc3ccccc3s2)ccc1NC(=O)COc1ccc(Cl)cc1 | 79.7% | 70.6% | 106% | 89.8% | 92.8% | 83.5% | 87.8% | 109% | 93.4% | 110%

Structure (SMILES) | growth (NCI-H23 lung) | growth (NCI-H226 lung) | growth (NCI-H322M lung) | growth (HOP-62 NSCLC) | growth (NCI-H460 lung) | growth (HOP-92 NSCLC) | growth (NCI-H522 lung) | growth (A549/ATCC NSCLC) | growth (786-0 renal) | growth (COLO 205 colon)
O=C1C(Cl)=C(Cl)C(=O)c2c1nc1n2CCCC1 | 74.3% | 109% | 52.7% | 97.1% | 39.9% | 102% | 85.2% | 98.4% | 94.7% | 5.79% (active)
COc1ccc(-n2cc(-c3ccccc3)c3c(SCC(=O)N/N=C/c4ccc([N+](=O)[O-])cc4)ncnc32)cc1 | 88.9% | 84.2% | 106% | 100% | 113% | 98.3% | 91.5% | 105% | 95.3% | 109%
Nc1nc(-c2ccc(F)cc2)cc(-c2cnn(-c3ccccc3)n2)n1 | 99.1% | 105% | 93.9% | 101% | 103% | 94.1% | 82.2% | 95.3% | 107% | 105%
C=C1CCC2C3(C)COC(c4cccc(Cl)c4)OC3CCC2(C)C1/C=C/C1=CCOC1=O (stereo not given) | 38.2% | 61% | 90.2% | 76.7% | 36.2% | 98.2% | 57.8% | 58.4% | 65.9% | 106%
CCCCCCCCSC1=CC(=O)C(OC)=C(OC)C1=O | 26.6% | 80.9% | 89.4% | 91.3% | 45.9% | -31.3% (active) | -97.8% (active) | 57.2% | 61.9% | 37.1%
CC[n+]1ccc2c(c1)C(=O)c1nccc3c1c-2nc1ccccc13 | -27.9% (active) | -67.1% (active) | -16.3% (active) | -27.6% (active) | -82.1% (active) | -11.9% (active) | -38% (active) | -4.31% (active) | -14.4% (active) | -23.8% (active)
COc1ccc(/C=C/C(=O)c2c(O)c(C)c(O)c3c2OC2=CC(O)=C(C(C)=O)C(=O)[C@]23C)cc1 | -32.9% (active) | -28.2% (active) | -17.9% (active) | -40% (active) | 1.69% (active) | -18.8% (active) | -32.2% (active) | -26.8% (active) | -29.7% (active) | -74.1% (active)
O=C(/C=C/c1cc2ccccc2[nH]c1=O)/C=C/c1cc2ccccc2[nH]c1=O | -41.6% (active) | -30.3% (active) | 86.9% | 0.443% (active) | -36.7% (active) | 68.7% | -51.1% (active) | -8% (active) | -59.5% (active) | -11.6% (active)
COc1cc(NC(N)=NCC(C)(C)COc2ccc(C(F)(F)F)cc2)cnc1C#N | 64.9% | 68.7% | 53.1% | 68.5% | 58% | -9.25% (active) | 57.6% | 72.5% | 61.4% | 59.9%
CCOC(=O)C12CCCC1=CC(=O)CC2 (stereo not given) | 107% | 107% | 104% | 101% | 107% | 107% | 105% | 91.6% | 104% | 108%
Cc1nn(-c2nc3ccccc3[nH]2)c2c1C(c1ccc3c(c1)OCO3)CC(=O)N2 (stereo not given) | 4.34% (active) | 32% | 65% | 22.1% | -8.19% (active) | 12.6% | 26.7% | 22.8% | 32.8% | 83.1%
Oc1cccc(Nc2nccc(-c3ccc4ccccc4c3)n2)c1 | 33.2% | 70.8% | 46% | 27.2% | 16.1% | 63.5% | 15.6% | 30.7% | 30.1% | 84.7%
CCC(C)[C@@H]1NC(=O)[C@@H]2CCCN2C(=O)[C@H](Cc2ccccc2)NC(=O)[C@@H]2CCCN2C(=O)[C@H](Cc2ccccc2)NC(=O)[C@@H]2CCCN2C(=O)[C@H](Cc2ccccc2)NC1=O (stereo not given in full) | 113% | 109% | 127% | 103% | 104% | 95.3% | 96.3% | 101% | 109% | 108%
Nc1c(C(=O)Nc2ccccc2)sc2nc3c(cc12)CN(CCc1ccccc1)CC3 | 84.2% | 89.8% | 94.2% | 99.2% | 100% | 75.5% | 86.1% | 107% | 101% | 116%
CCCCN(CCCC)Cc1c(C)[nH]c2cc(OC)ccc2c1=O | 107% | 103% | 113% | 88.9% | 103% | 65.3% | 94.6% | 95.4% | 105% | 101%
C[C@@H]1CCC2=C(CCC[C@]2(C)C(=O)O)[C@@]1(C)CCc1ccoc1 | 99.4% | 85.7% | 93.4% | 96.5% | 96.9% | 85.1% | 77% | 75.8% | 112% | 112%
O=C1Nc2ccccc2/C1=C/C(=N/c1nnc(-c2ccccc2)s1)c1ccccc1 | 45.7% | 86.5% | 95.7% | 57% | 88.2% | 45.4% | -59.3% (active) | 80.2% | -19.3% (active) | 2.53% (active)
COc1ccc(-c2cc(/C=C3\C(=O)Nc4ccc(Cl)cc43)[nH]n2)cc1 | 63.1% | 75.7% | 77.3% | 55.5% | 37% | 80.7% | 9.37% (active) | 35.7% | 82.3% | 37%
CN[C@@]12CC3(C=CC(=O)C=C3)O[C@]1(Cc1ccc(OC)cc1)N(C)C(=O)N2 | 91% | 89.4% | 79.9% | 114% | 101% | 94.4% | -23.6% (active) | 74.4% | 84.2% | 47.3%
CCOC(=O)c1cnc2ccc(Br)cc2c1Nc1cccc(S(=O)(=O)NC)c1 | 84.7% | 90.8% | 98.3% | 92.3% | 102% | 102% | 83.6% | 104% | 103% | 128%
CCCCCn1cnc2c(=S)nc[nH]c21 | 102% | 110% | 121% | 110% | 98.5% | 101% | 90% | 118% | 106% | 105%

— PubChem BioAssay (NCI)
